Results on 7 compounds are retold here after PubChem BioAssay (NCI).

Structures are written as SMILES. This is part of a sample that, as a whole, favours compounds with a hit. Of some 83,000 tested, about 20% had one in any assay.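 48-hour exposure, single concentration, 96-well plates; percent growth endpoint where 0 means no net growth. Active: below 10.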 Unmarked numbers belong to inactive results. Active and inactive are the calls of the source.

What all share (experiment): NCI-60 one-dose screen, 48 h (100 = growth as untreated, 0 = no growth, -100 = all killed)
Holding throughout (conditions): 10 µM unless noted

The test system of experiment [1] is NCI-H23 lung.
The test system of experiment [2] is NCI-H226 lung.
Experiment [3] concerns NCI-H322M lung.
Experiment [4] has as its system HOP-62 NSCLC.
The test system of experiment [5] is NCI-H460 lung.
For experiment [6], the system named is HOP-92 NSCLC.
The subject of experiment [7] is NCI-H522 lung.
In experiment [8] the test system is A549/ATCC NSCLC.
Experiment [9] deals with 786-0 renal.
Experiment [10] concerns COLO 205 colon.
In experiment [11] the test system is DU-145 prostate.
Experiment [12] has as its system K-562 leukemia.
The subject of experiment [13] is MALME-3M melanoma.
Experiment [14] deals with MDA-MB-231 breast.
Experiment [15] has as its system RXF 393 renal.
Experiment [16] has as its system SF-268 CNS.
Experiment [17] has as its system SF-295 CNS.
In experiment [18] the test system is SF-539 CNS.
The test system of experiment [19] is UACC-257 melanoma.
Experiment [20] relates to M14 melanoma.

On to `c1cnc2[nH]cc(-c3csc(-c4cn(CCCN5CCCCC5)c5ccccc45)n3)c2c1`, for which the growth in [1] was 79.7%; in experiment [2], 77%; in [3] it was 83.8%; in experiment [4], 54.6%; in experiment [5], 10.1%; in [6] it was 35.1%. Besides, the growth in experiment [7] is 79.2%; in experiment [8], 58.3%; in experiment [9], 56.3%; in experiment [10] it was -74% (active); in [11] it was 67%; in [12], -45.4% (active). The growth is -55% (active) in [13]; 45% in experiment [14]; 52.3% in [15]; 58.9% in experiment [16]; 88.8% in experiment [17]; -48.5% (active) in [18]. The growth is 92% in [19] and -77.8% (active) in experiment [20].

In the case of `CC1(C)CC[C@]2(C(=O)Nc3ccccn3)CC[C@]3(C)C(=CC[C@@H]4[C@@]5(C)C/C(=C/c6ccncc6)C(=O)C(C)(C)[C@@H]5CC[C@]43C)[C@@H]2C1`, the growth was 34.4% in experiment [1]; 28.1% in [2]; 62.6% in experiment [3]; 70.9% in [4]; 6.3% (active) in [5]; 43.4% in experiment [6]. In addition, the growth in experiment [7] was 40.1%; in [8] it was 26.6%; in experiment [9], 44.2%; in [10] it was 2.97% (active); in experiment [11] it was 33.9%; in [12] it was 11%. Further, the growth in [13] is -2.79% (active); in experiment [14] it was 48.8%; in experiment [15], -21.5% (active); in experiment [16] it was 72.5%; in experiment [17], 30.8%; in experiment [18], 16.2%. Also, the growth is 48.4% in [19] and 20.6% in [20].

Consider `Cn1cnc2c1c(=O)n(CCC(=O)Nc1ccc(F)cc1)c(=O)n2C`, for which the growth in [1] was 95.8%; in [2] it was 106%; in [3] it was 107%; in experiment [4], 100%; in experiment [5], 108%; in [6] it was 96.4%. The growth in [7] is 87.3%; in experiment [8], 89.1%; in experiment [9], 94.8%; in [10], 104%; in experiment [11] it was 103%; in [12] it was 108%. The growth in experiment [13] was 97.1%; in experiment [14] it was 101%; in experiment [15] it was 116%; in experiment [16] it was 105%; in [17] it was 102%; in experiment [18] it was 101%. The growth in experiment [20] is 101%.

As for `C=C(C)[C@@H]1CC[C@]2(CN)CC[C@]3(C)[C@H](CC[C@@H]4[C@@]5(C)CCC(=O)NC(C)(C)[C@@H]5CC[C@]43C)[C@@H]12`, the growth was 85.3% in experiment [1]; 88.1% in experiment [2]; 89.1% in [3]; 81.6% in [4]; 90.3% in experiment [5]; 54.6% in experiment [6]. The growth is 88% in experiment [7]; 59.3% in experiment [8]; 84.6% in experiment [9]; 75.9% in experiment [10]; 75% in [11]; -4.63% (active) in experiment [12]. Further, the growth was -14.1% (active) in experiment [13]; 58.7% in [14]; 59% in experiment [15]; 64.5% in experiment [16]; 82.1% in experiment [17]; 75.2% in [18]. The growth in experiment [19] is 29.6%; in experiment [20], 70.9%.

`C[C@@H](Oc1ccc(C(=O)NS(=O)(=O)C(C)(C)C)cc1C(F)(F)F)c1ccc(Oc2ccccc2)cn1`: the growth in [1] is 61.2%; in [2], 72.7%; in experiment [3], 54.3%; in experiment [4] it was 52.2%; in experiment [5], 45.7%; in experiment [6], 63.7%. Further, the growth in experiment [7] is 24.5%; in experiment [8], 74.8%; in experiment [9], 37.5%; in [10], 48.7%; in experiment [11] it was 79.6%; in [12], 19.9%. Further, the growth in [13] was 44.4%; in experiment [14], 68.9%; in experiment [15], -12.5% (active); in [16], 54.3%; in experiment [17], 22.2%; in experiment [18] it was 29.8%. The results for the growth in experiment [19] and in experiment [20] were 51.5% and 22.8%, respectively.

`CC1(C)C(=O)/C(=C\c2ccco2)C[C@]2(C)[C@H]3CC[C@@H]4[C@@H](C(=O)/C=C/c5ccco5)CC[C@@]4(C)[C@]3(C)CC[C@@H]12`: the growth is 92.8% in experiment [1]; 103% in experiment [2]; 105% in [3]; 83.2% in [4]; 98.7% in [5]; 17.6% in experiment [6]. Moreover, the growth in experiment [7] was 92.4%; in experiment [8], 96.9%; in experiment [9], 119%; in experiment [10] it was -80.2% (active); in [11] it was 75.2%; in experiment [12] it was 85.6%. Further, the growth in [13] was 1.28% (active); in experiment [14] it was 56%; in experiment [15], 101%; in experiment [16], 78.7%; in experiment [17] it was 100%; in experiment [18], 97.5%. The growth was 16.8% in [19] and 23.9% in [20].

For `NC1=NN(c2ccccc2)C(=O)/C1=C/c1ccc(Cl)cc1`, the growth was 98% in experiment [1]; 99.2% in [2]; 97.8% in experiment [3]; 95.3% in experiment [4]; 99.1% in experiment [5]; 91.6% in experiment [6]. For the same compound, the growth in experiment [7] was 90.6%; in experiment [8], 98.5%; in experiment [9], 94.4%; in [10], 95.7%; in [11], 107%; in experiment [12], 102%. Also, the growth in experiment [13] was 92.4%; in [14], -99% (active); in experiment [15], 107%; in [16], 102%; in [17] it was 113%; in experiment [18], 111%. Also, the growth in [19] is 97.3%; in [20], 97.2%.
